Screening results as filed in PubChem.
aSyn 5UTR inh: 5' untranslated region of α-synuclein, MLPCN primary screen; alpha-synuclein 5'UTR reporter, inhibitor activity; inhibition, % (tested at 7.5 µM); 300,000 compounds, 0.82% hits; AID 1813; in the data active means inhibition above about 60%; inconclusive means no clear call, values can overlap the other calls;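 further: H4 neuroglioblastoma cells stably carrying SNCA 5'UTR luciferase fusion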
Gli-Sufu block: blocks Gli-Sufu signaling in a luciferase reporter. Sufu-KO-LIGHT fibroblasts, Gli luciferase reporter luminescence. inhibition, % at 5 µM. 340,000 compounds, 0.74% hits;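 active means inhibition above about 55%, limit read from the data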
H9c2 TAG inh: triacylglycerol accumulation inhibition; AID 651582; 230,000 compounds, 0.66% hits; H9c2 cells, Nile Red lipid (TAG) fluorescence; cells loaded with 200 µM oleic acid; inhibition, % at 12.5 µM;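 active means pattern-corrected inhibition of lipid staining of at least 50% with the nuclear-stain viability signal not falling by more than 50%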
Shn3 inh set2: inhibitors of Schnurri-3 3'UTR reporter in osteoblasts; Clone20 osteoblast Shn3 3'UTR firefly luciferase, 24 h; inhibition, % at 12.5 µM; 360,000 compounds, 0.52% hits; AID 588674;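 active means mean inhibition of at least 75% with every replicate also reaching 75%; inconclusive means mean inhibition at least 75% but some replicate below; inactive means mean inhibition below 75%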
Jurkat NFkB inh: lowers PMA/ionomycin-induced NF-kB signal in Jurkat cells. PMA/ionomycin-induced NF-kB luciferase reporter, luminescence. 330,000 compounds, 0.53% hits. inhibition, % at 4 µM; in the data active means inhibition above about 50%
697 NFkB inh: inhibitors of the PMA/ionomycin-induced NF-kB reporter in 697 B cells; 697 B-cell NF-kB luciferase reporter, 16 h; inhibition, % at 4 µM; 330,000 compounds, 0.33% hits; in the data active means inhibition above about 35%
697 NFkB conf: inhibitors of the PMA/ionomycin-induced NF-kB reporter in 697 B cells, retest; shares compounds with 697 NFkB inh; 2,000 compounds, 35% hits; 697 B-cell NF-kB luciferase, 16 h; inhibition, % at 4 µM; in the data active means inhibition mostly above about 28%, no sharp cut-off; inactive means mostly below about 22%
Large screens that a line does not name were inactive (follow-up assays come after a bar, where shown). Hits are enriched below; roughly 2.3% of the tested compounds scored in any of these assays.

CCC(CC)c1nnc(NC(=O)c2cccc(S(=O)(=O)N3CCc4ccccc43)c2)s1	none (no result: H9c2 TAG inh)
Cc1ccc(C)c(Nc2nn3c(=O)c4ccc(C(=O)NCc5cccnc5)cc4nc3s2)c1	697 NFkB inh 43.3 (no result: H9c2 TAG inh) | 697 NFkB conf inactive
COc1c(C=O)c2c(c(OC)c1OC)-c1ccc(OC)c(=O)cc1C(NC(C)=O)CC2 (stereo not drawn)	none (no result: aSyn 5UTR inh, Jurkat NFkB inh, 697 NFkB inh)
C/C(Cc1ccccc1)=N\NC(=O)CCCCCC(=O)N/N=C(\C)Cc1ccccc1	none
Cc1nc2sc3c(NCc4ccco4)ncnc3c2c2c1COC(C)(C)C2	none (no result: H9c2 TAG inh)
COc1cc(/C=N\NC(=O)CNC(=O)C2COc3ccccc3O2)ccc1O (stereo not drawn)	none (no result: H9c2 TAG inh)
CCOC(=O)c1cn(CC(=O)Nc2cccc(Cl)c2)nn1	none (no result: H9c2 TAG inh)
CCC(CO)Oc1cc(NCc2ccccc2O)c2ncn(C(C)C)c2c1 (stereo not drawn)	697 NFkB inh 45 (no result: aSyn 5UTR inh) | 697 NFkB conf 46
O=[N+]([O-])/C=C/c1c(OCc2ccccc2)ccc2ccccc12	none (no result: Gli-Sufu block, Shn3 inh set2)
Cc1ccc(N=Nc2ccc3ccccc3c2O)cc1	aSyn 5UTR inh inconclusive (no result: H9c2 TAG inh) | 697 NFkB conf inactive
COc1cc(-c2nc3ccccc3s2)ccc1O	none (no result: H9c2 TAG inh)
COc1ccc(S(=O)(=O)/C(C#N)=C/Nc2ccccc2F)cc1	none (no result: H9c2 TAG inh)
CC(=O)c1cc(C(=O)Nc2ccc3ccccc3c2)c(C)o1	none (no result: H9c2 TAG inh)
CCCCN1C(=O)/C(=C/C=C2\Oc3ccccc3N2CC)SC1=S	none (no result: Jurkat NFkB inh, 697 NFkB inh)
CC(=O)N1CCN(C(=O)CN2C(=O)NC(C)(c3ccc4ccccc4c3)C2=O)CC1 (stereo not drawn)	none (no result: aSyn 5UTR inh)
Oc1[nH]c2ccccc2c1N=Nc1ccccc1	none
COc1ccc(C(=O)N/N=C/c2ccc(OC)c(CN3CCCc4ccccc43)c2)cc1	697 NFkB inh 44 (no result: H9c2 TAG inh) | 697 NFkB conf 29
Cc1ccc(F)c(S(=O)(=O)NC(=O)C2(C)CCN2C(=O)c2ccc(C3CCCCC3)cc2)c1 (stereo not drawn)	none (no result: aSyn 5UTR inh, Gli-Sufu block, Jurkat NFkB inh, 697 NFkB inh)
Cc1cc2nn(-c3cccc4ccccc34)nc2cc1NC(=O)c1cccs1	none (no result: H9c2 TAG inh)
Cc1ccc(C)c(S(=O)(=O)N2CCN(C(=O)Cn3c(C(F)(F)F)nc4ccccc43)CC2)c1	697 NFkB inh 37 (no result: H9c2 TAG inh) | 697 NFkB conf inactive
O=C(NCc1cccnc1)/C(=C/c1ccc(-c2cccc(C(F)(F)F)c2)o1)NC(=O)c1ccccc1	none (no result: H9c2 TAG inh)
COc1cc(/C=C2/CC/C(=C/c3ccc(O)c(OC)c3)C2=O)ccc1O	697 NFkB inh 36 | 697 NFkB conf inactive
COCCCNC(=O)c1c(N)n(/N=C/c2cccnc2)c2nc3ccccc3nc12	none
Cc1ccc(CNC(=O)C(=O)NCC2OCCN2C(=O)c2ccc3c(c2)OCO3)cc1 (stereo not drawn)	none
COc1cccc(-c2noc(CCC(=O)NCCc3ccccc3)n2)c1	697 NFkB inh 49 (no result: H9c2 TAG inh) | 697 NFkB conf 49
O=C(CCCc1nc(-c2ccc(Cl)cc2)no1)NCC1CCCO1 (stereo not drawn)	none (no result: H9c2 TAG inh)
Cc1cc(C)cc(NC(=O)[C@H](Cc2c[nH]c3ccccc23)NC(=O)[C@@H]2Cc3ccccc3CN2)c1	none (no result: H9c2 TAG inh)
COc1ccc(NC(=O)c2nnn(Cc3cccc(F)c3)c2N)c(OC)c1	697 NFkB inh 35.4 | 697 NFkB conf 39.3
Cc1noc(C)c1COC(=O)CNC(=O)c1cccc(F)c1	none
COc1cccc(NC(=S)N2CCN(S(=O)(=O)c3ccc(F)cc3)CC2)c1	none (no result: aSyn 5UTR inh)
Cc1nn(-c2ccccc2)c2c1C(c1ccc(F)cc1F)C(C#N)=C(N)O2 (stereo not drawn)	none (no result: H9c2 TAG inh)
Cc1ccc(NC(=O)[C@H](Cc2c[nH]c3ccccc23)NC(=O)[C@@H]2Cc3ccccc3CN2)c(C)c1	none (no result: H9c2 TAG inh) | 697 NFkB conf inactive
Oc1cc(O)cc(-c2cc3ccc(O)cc3o2)c1	697 NFkB inh 38.3 (no result: H9c2 TAG inh) | 697 NFkB conf 34.6
Cc1ccc(-c2nsc3c(N4CCC(C(N)=O)CC4)ncnc23)cc1	697 NFkB inh 78 | 697 NFkB conf 53
COc1ccc(OCc2cc(C(=O)N(C)Cc3cc(C)no3)no2)c(Cl)c1	none (no result: H9c2 TAG inh)
O=C(Nc1ccccc1O)c1ccc(NC(=O)C2CC2)cc1	none | 697 NFkB conf inactive
CCCN(C(=O)c1cc(CC)c(C)s1)c1c(N)n(Cc2ccccc2)c(=O)[nH]c1=O	none
COc1ccc(-c2csc(Nc3cccc(C)n3)n2)cc1	none | 697 NFkB conf inactive
COc1ccc(C2C3=C(Nc4ncnn42)c2ccccc2CCC3)cc1 (stereo not drawn)	none (no result: H9c2 TAG inh)
Cc1csc2nc(CNC(=O)CCC(=O)O)cn12	none
Cc1ccnc(Nc2nc(-c3c(C)nc4sccn34)cs2)c1	none (no result: H9c2 TAG inh)
